Measured values taken from PubChem BioAssay (NCI).
The panel holds about 79,000 compounds, 15% with a hit somewhere; the sample as a whole holds those more often. Cut-off read from the data, not from the text of the source: active = growth inhibition above about 70%; inactive = the rest.

Columns and labels:
[1] = NCI Yeast Anticancer Drug Screen. Data for the rad50 strain (AID 155);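 note: 0% = growth of vehicle-only cultures of the same strain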; settings: S. cerevisiae rad50 strain growth inhibition; at 50.0 µM; stronger effect = higher value
Summary of the method: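 Genetically altered yeast (DNA repair pathway); compound treatment; growth inhibition vs vehicle ctrl.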

[2] = NCI Yeast Anticancer Drug Screen. Data for the mec2-1 strain (AID 157); settings: S. cerevisiae mec2-1 strain, at 50.0 µM, stronger effect = higher value
Summary of the method: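 Strain: mec2-1 (DNA repair/cell cycle alteration). Compound exposure, then growth measured; inhibition expressed relative to vehicle.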

[3] = NCI Yeast Anticancer Drug Screen. Data for the sgs1 mgt1 strain (AID 161);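 note: 0% = growth of cultures given vehicle only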; settings: S. cerevisiae sgs1 mgt1 strain, at 50.0 µM, stronger effect = higher value
Summary of the method: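 Read-out: growth inhibition vs vehicle controls. Cells: mutant yeast strain deficient in DNA damage repair.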

[4] = NCI Yeast Anticancer Drug Screen. Data for the cln2 rad14 strain (AID 165);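 note: 0% = growth equal to vehicle treated cultures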; settings: S. cerevisiae cln2 rad14 strain, at 50.0 µM, stronger effect = higher value
Summary of the method: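 Compounds are applied to the cln2 rad14 yeast strain, and growth is then compared with that of vehicle-treated cultures to give inhibition.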

[5] = NCI Yeast Anticancer Drug Screen. Data for the bub3 strain (AID 167); settings: S. cerevisiae bub3 mutant strain, at 50.0 µM, stronger effect = higher value
Summary of the method: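 Yeast carrying a defined mutation is treated with each compound, and growth is compared with that of vehicle-exposed cells to give inhibition.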

[6] = NCI Yeast Anticancer Drug Screen. Data for the mlh1 rad18 strain (AID 175); settings: S. cerevisiae mlh1 rad18 strain growth inhibition; at 50.0 µM; stronger effect = higher value
Summary of the method: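 Read-out is yeast growth inhibition, calculated against vehicle-only controls. The compound was applied to a strain engineered with DNA damage repair alterations.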

Measured: growth inhibition

CC(C)CC(C)(O)C(N)=O (stereo unspecified)
inactive: [1] -5.15% | [2] -7.55% | [3] -29% | [4] -21.8% | [5] 0.35% | [6] -4.95%

Cc1c(O)c([N+](=O)[O-])cc2c1OCOC2
inactive: [1] 3.8% | [2] 11.6% | [3] -3.15% | [4] -9.4% | [5] -17.5% | [6] 0%

CC1CNC(=O)NC1=O.O.O.[NH2-].[NH2-].[Pt+4] (stereo unspecified)
inactive: [1] 7.55% | [2] 11.2% | [3] -0.75% | [4] -51% | [5] -5.95% | [6] -5.85%

[Cl][Pt+2][Cl].[NH-]C1CCC1.[NH2-]
inactive: [1] 3.25% | [2] -3.5% | [3] -3.85% | [4] 18.4% | [5] -16.1% | [6] -66.6%

Cc1nc2ccccc2c(=O)n1NC(=O)c1ccccn1
inactive: [1] -6.6% | [2] -10% | [3] -11.6% | [4] -1.05% | [5] -5.55% | [6] -8.25%

CN1CCC2(CC1)C(=NC1CCCCC1)NC(=O)N2c1ccccc1
inactive: [1] -26.4% | [2] -6.15% | [3] -5.45% | [4] 1.1% | [5] 6.6% | [6] 3.7%

CCOC1Oc2ccccc2-c2nc(C)c(C#N)cc21 (stereo unspecified)
inactive: [1] 1.65% | [2] 7.75% | [3] 15.9% | [4] -66.5% | [5] 15.8% | [6] 12.4%

Cc1cccc(NC(=O)/C=C/C(=O)O)c1
inactive: [1] -31.9% | [2] -41% | [3] -17.9% | [4] -20.9% | [5] -29.6% | [6] -45.1%

COC(=O)C1C(=O)CC(C)(O)C(C(=O)OC)C1c1ccc(N(C)C)cc1 (stereo unspecified)
inactive: [1] -10.5% | [2] 19.9% | [3] 7.7% | [4] 53% | [5] 15.1% | [6] -25.4%

CC1CN(c2ccc(Cl)cc2)CC(C)OC(=O)O1 (stereo unspecified)
inactive: [1] 18.8% | [2] -5.75% | [3] 5.65% | [4] 22.9% | [5] 21.8% | [6] 8.6%

C=CCOC(=O)c1cccc(C(=O)OCC=C)c1
inactive: [1] 12.6% | [2] 23.4% | [3] 40.2% | [4] 19.1% | [5] 34.5% | [6] 33.8%

CCOC(=O)C1C(C)NC(C)C(C(=O)OCC)C1C (stereo unspecified)
inactive: [1] 15.9% | [2] 1.05% | [3] 3.4% | [4] -44.5% | [5] 5.3% | [6] 26.1%

CC1=CC(=O)C2=C(C)CCC3C(C)C(=O)OC3C12 (stereo unspecified)
inactive: [1] -4.2% | [2] -9.85% | [3] -6.75% | [4] 10.8% | [5] -3.55% | [6] -60.7%

ClCc1c(-c2ccccc2)nn(-c2ccccc2)c1CCl
inactive: [1] 8.65% | [2] 14.2% | [3] 38.5% | [4] 6.05% | [5] 57.5% | [6] 37%

COc1ccc(/C=C/C2=CC(=O)CC(c3ccc(OC)c(OC)c3)C2)cc1OC (stereo unspecified)
inactive: [1] 13.2% | [2] 5.35% | [3] 16.5% | [4] -35.6% | [5] 31.2% | [6] 9.35%

CCCCCCCCCSc1nc2ccc(N=Cc3ccccc3O)cc2s1
inactive: [1] -2.85% | [2] -6.8% | [3] -23.5% | [4] -10.1% | [5] 1.3% | [6] -40.6%

O=C(COc1ccc(Cl)cc1)Nc1nccs1
inactive: [1] 4.95% | [2] 32% | [3] 26.6% | [4] 5.7% | [5] 20.4% | [6] 21.4%

O=C1NC(CN2CCCC(O)C2)C(=O)NC1CN1CCCC(O)C1 (stereo unspecified)
inactive: [1] 2% | [2] 9.35% | [3] 13.3% | [4] -22.8% | [5] -4.45% | [6] 7.6%

C#CCOc1ccc(C(F)(F)F)cc1
inactive: [1] -8.1% | [2] -15.4% | [3] -1.6% | [4] -17.4% | [5] 15.4% | [6] -2.05%

Cc1ccc2nc(CN(CCO)CCO)cc(=O)n2c1
inactive: [1] 34.4% | [2] 4.95% | [3] 40.5% | [4] 4% | [5] 26.6% | [6] 28.4%

CN(C)/C(N)=N/S(=O)(=O)c1ccc(C#N)cc1
inactive: [1] 5% | [2] 2.85% | [3] -0.25% | [4] 6.1% | [5] 4.7% | [6] 2.45%

NCC1CCC(C(=O)O)CC1 (stereo unspecified)
inactive: [1] -14.4% | [2] -9.35% | [3] -10% | [4] -20.9% | [5] -24.9% | [6] -21.6%

O=C(Nc1ccc(Cl)cc1)c1cc2cc(N=Nc3ccc(Br)cc3)ccc2oc1=O
inactive: [1] -18.1% | [2] 9.75% | [3] -13.3% | [4] -1.65% | [5] -23.9% | [6] -6.65%

C[n+]1cc(N)cc2ccccc21
inactive: [1] 1.65% | [2] -4.9% | [3] -6.75% | [4] 3.3% | [5] 9.8% | [6] -16.4%

O=C(O)COc1ccccc1P(=O)(c1ccccc1)c1ccccc1
inactive: [1] 23.1% | [2] 17.4% | [3] 9.7% | [4] 35.8% | [5] 22.4% | [6] 23%

COc1ccc2c(c1OC)C(=O)O[C@@H]2[C@H]1c2c(cc3c(c2OC)OCO3)CCN1C
inactive: [1] 5.7% | [2] -28.9% | [3] -27.8% | [4] 6.75% | [5] -7.35% | [6] 11.3%

COC(=O)c1c2cccccc-2c(C(=O)OC)c1N
inactive: [1] 15% | [2] 17.9% | [3] 28.8% | [4] -24.8% | [5] 36% | [6] 42.6%

CC(=NCCN=C(C)c1ccccc1O)c1ccccc1O.[Cu]
inactive: [1] -17.9% | [2] -8.05% | [3] 2.25% | [4] -23.6% | [5] -6.15% | [6] -8.55%

Cc1cccc(N(CCOS(C)(=O)=O)CCOS(C)(=O)=O)c1
inactive: [1] -8.6% | [2] -2.2% | [3] 14% | [4] -47.4% | [5] -5.2% | [6] -10.9%

CC(C)(C)CC(C)(C)c1ccc2c(c1)NC(C1Nc3cc(C(C)(C)CC(C)(C)C)ccc3O1)O2 (stereo unspecified)
inactive: [1] 8.05% | [2] -5.8% | [3] -4.55% | [4] -4.4% | [5] -2.6% | [6] 10.8%

CCCCOCCOC(=O)Nc1cccc(Cl)c1
inactive: [1] 35% | [2] 30.7% | [3] 51.1% | [4] -11.6% | [5] -0.3% | [6] 2.15%

O=C1c2ccccc2OCC1CS(=O)(=O)CC1COc2ccccc2C1=O (stereo unspecified)
inactive: [1] -9.5% | [2] 9.7% | [3] -5.45% | [4] 16.2% | [5] -0.5% | [6] 7.4%

Cc1cc(C(=O)O)ccc1C(=O)O
inactive: [1] -13.8% | [2] -31.6% | [3] -1.95% | [4] -39.4% | [5] -20.4% | [6] -25.1%

O=C(O)c1cc(Br)cc([N+](=O)[O-])c1
inactive: [1] -9.15% | [2] 15.1% | [3] -14.9% | [4] -49.3% | [5] -16.2% | [6] 21.1%

O=C(O)CCSCCCCCCCCCCCCSCCC(=O)O
inactive: [1] 16.5% | [2] 18.9% | [3] 18.4% | [4] 18.8% | [5] -3.65% | [6] 25.8%

CC(=O)c1cc2c(cc1C(C)C)CC[C@H]1[C@](C)(C#N)CCC[C@]21C
inactive: [1] 1% | [2] -1.15% | [3] 1.25% | [4] -26.6% | [5] 15.9% | [6] 31.3%

CCCCCCCCCC(CCCCCCCC(=O)O)NC(C)=O (stereo unspecified)
inactive: [1] 32.3% | [2] 16.6% | [3] 7.45% | [4] 32.5% | [5] -18.1% | [6] 1.05%

COc1ccccc1NC(=O)/C(=C\n1c(=S)[nH]c2ccc([N+](=O)[O-])cc21)C(C)=O
inactive: [1] -9.7% | [2] -10.4% | [3] 2.55% | [4] -6.25% | [5] 4.95% | [6] -4.15%

CC(C)(C#N)CCCS(C)(=O)=O
inactive: [1] -7.75% | [2] -4.35% | [3] -4% | [4] -9.25% | [5] -12.6% | [6] -2.65%

O=c1cc(C=Nc2cccc(Br)c2)[nH]c(=S)[nH]1
inactive: [1] -4.4% | [2] -17.4% | [3] -15.4% | [4] -24.8% | [5] -10.1% | [6] -10%

c1ccc(NP2(Nc3ccccc3)=NP(Nc3ccccc3)(Nc3ccccc3)=NP(Nc3ccccc3)(Nc3ccccc3)=N2)cc1
inactive: [1] -12.2% | [2] 5.55% | [3] -10.4% | [4] 15.2% | [5] 17.1% | [6] -2.2%
